# From the supplement of paper PMC4466140
# Assays:
# Test in all cases: SPOT peptide array binding signal intensity (averaged, normalized) (arbitrary units (background-subtracted, floor 0; scale differs between SH3 domains)); higher = stronger binding of the SH3 domain to the peptide
# AgAbp1 = biological target: AgAbp1
# Description: (§1)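 GST-tagged SH3 domains from S. cerevisiae (Sc), A. gossypii (Ag), C. albicans (Ca) and S. pombe (Sp) were incubated at 10 ug/ml overnight at 4 C on cellulose SPOT membranes carrying 292 synthetic 15-mer peptides mined from the S. cerevisiae proteome (cysteines replaced by serines). Binding was detected with anti-GST antibody, HRP secondary and chemiluminescence, quantified with Genespotter, and reported as normalized spot intensities averaged over biological replicates.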
# AgBbc1 = biological target: AgBbc1
# Description: as §1
# AgBem1-D1 = biological target: AgBem1-D1
# Description: as §1
# AgBzz1-D1 = biological target: AgBzz1-D1
# Description: as §1
# AgBzz1-D2 = biological target: AgBzz1-D2
# Description: as §1
# AgCyk3 = biological target: AgCyk3
# Description: as §1
# AgFus1 = biological target: AgFus1
# Description: as §1
# AgHof1 = biological target: AgHof1
# Description: as §1
# AgHse1 = biological target: AgHse1
# Description: as §1
# AgLsb1 = biological target: AgLsb1
# Description: as §1
# AgLsb4 = biological target: AgLsb4
# Description: as §1
# AgMyo5 = biological target: AgMyo5
# Description: as §1
# AgNbp2 = biological target: AgNbp2
# Description: as §1
# AgRvs167 = biological target: AgRvs167
# Description: as §1
# AgSho1 = biological target: AgSho1
# Description: as §1
# AgSla1-D1-D2 = biological target: AgSla1-D1-D2
# Description: as §1
# AgSla1-D3 = biological target: AgSla1-D3
# Description: as §1
# CaAbp1-D1 = biological target: CaAbp1-D1
# Description: as §1
# CaAbp1-D2 = biological target: CaAbp1-D2
# Description: as §1
# CaBbc1 = biological target: CaBbc1
# Description: as §1
# CaBem1-D1 = biological target: CaBem1-D1
# Description: as §1
# CaBzz1-D1 = biological target: CaBzz1-D1
# Description: as §1
# CaBzz1-D2 = biological target: CaBzz1-D2
# Description: as §1
# CaCyk3 = biological target: CaCyk3
# Description: as §1
# CaFus1 = biological target: CaFus1
# Description: as §1
# CaHof1 = biological target: CaHof1
# Description: as §1
# CaHse1 = biological target: CaHse1
# Description: as §1
# CaLsb1 = biological target: CaLsb1
# Description: as §1
# CaLsb4 = biological target: CaLsb4
# Description: as §1
# CaMyo5 = biological target: CaMyo5
# Description: as §1
# CaNbp2 = biological target: CaNbp2
# Description: as §1
# CaRvs167 = biological target: CaRvs167
# Description: as §1
# CaRvs167-3 = biological target: CaRvs167-3
# Description: as §1
# CaSho1 = biological target: CaSho1
# Description: as §1
# CaSla1-D1-D2 = biological target: CaSla1-D1-D2
# Description: as §1
# CaSla1-D3 = biological target: CaSla1-D3
# Description: as §1
# ScAbp1 = biological target: ScAbp1
# Description: as §1
# ScBbc1 = biological target: ScBbc1
# Description: as §1
# ScBem1-D1 = biological target: ScBem1-D1
# Description: as §1
# ScBzz1-D1 = biological target: ScBzz1-D1
# Description: as §1
# ScBzz1-D2 = biological target: ScBzz1-D2
# Description: as §1
# ScCyk3 = biological target: ScCyk3
# Description: as §1
# ScFus1 = biological target: ScFus1
# Description: as §1
# ScHof1 = biological target: ScHof1
# Description: as §1
# ScHse1 = biological target: ScHse1
# Description: as §1
# ScLsb1 = biological target: ScLsb1
# Description: as §1
# ScLsb2 = biological target: ScLsb2
# Description: as §1
# ScLsb3 = biological target: ScLsb3
# Description: as §1
# ScLsb4 = biological target: ScLsb4
# Description: as §1
# ScMyo3 = biological target: ScMyo3
# Description: as §1
# ScMyo5 = biological target: ScMyo5
# Description: as §1
# ScNbp2 = biological target: ScNbp2
# Description: as §1
# ScPex13 = biological target: ScPex13
# Description: as §1
# ScRvs167 = biological target: ScRvs167
# Description: as §1
# ScSho1 = biological target: ScSho1
# Description: as §1
# ScSla1-D1-D2 = biological target: ScSla1-D1-D2
# Description: as §1
# ScSla1-D3 = biological target: ScSla1-D3
# Description: as §1
# SpAbp1-D1 = biological target: SpAbp1-D1
# Description: as §1
# SpBbc1 = biological target: SpBbc1
# Description: as §1
# SpBzz1-D1 = biological target: SpBzz1-D1
# Description: as §1
# SpBzz1-D2 = biological target: SpBzz1-D2
# Description: as §1
# SpCyk3 = biological target: SpCyk3
# Description: as §1
# SpHof1 = biological target: SpHof1
# Description: as §1
# SpHof1-2 = biological target: SpHof1-2
# Description: as §1
# SpHof1-3 = biological target: SpHof1-3
# Description: as §1
# SpHse1 = biological target: SpHse1
# Description: as §1
# SpLsb1 = biological target: SpLsb1
# Description: as §1
# SpLsb4 = biological target: SpLsb4
# Description: as §1
# SpMyo1 = biological target: SpMyo1
# Description: as §1
# SpNbp2 = biological target: SpNbp2
# Description: as §1
# SpPex13 = biological target: SpPex13
# Description: as §1
# SpRvs167 = biological target: SpRvs167
# Description: as §1
# SpSla1-D1-D2 = biological target: SpSla1-D1-D2
# Description: as §1
# SpSla1-D3 = biological target: SpSla1-D3
# Description: as §1
binder,measurement,setting,value
NLKKRPPTAPQRKIS,SPOT peptide array binding signal intensity,AgAbp1,2190
same,SPOT peptide array binding signal intensity,AgBbc1,265
same,SPOT peptide array binding signal intensity,AgBem1-D1,28.5
same,SPOT peptide array binding signal intensity,AgBzz1-D1,277
same,SPOT peptide array binding signal intensity,AgBzz1-D2,199
same,SPOT peptide array binding signal intensity,AgCyk3,≤ 0
same,SPOT peptide array binding signal intensity,AgFus1,110
same,SPOT peptide array binding signal intensity,AgHof1,60
same,SPOT peptide array binding signal intensity,AgHse1,1520
same,SPOT peptide array binding signal intensity,AgLsb1,2.25
same,SPOT peptide array binding signal intensity,AgLsb4,109
same,SPOT peptide array binding signal intensity,AgMyo5,≤ 0
same,SPOT peptide array binding signal intensity,AgNbp2,245
same,SPOT peptide array binding signal intensity,AgRvs167,13.5
same,SPOT peptide array binding signal intensity,AgSho1,33.5
same,SPOT peptide array binding signal intensity,AgSla1-D1-D2,370
same,SPOT peptide array binding signal intensity,AgSla1-D3,28.2
same,SPOT peptide array binding signal intensity,CaAbp1-D1,5270
same,SPOT peptide array binding signal intensity,CaAbp1-D2,6470
same,SPOT peptide array binding signal intensity,CaBbc1,646
same,SPOT peptide array binding signal intensity,CaBem1-D1,48.5
same,SPOT peptide array binding signal intensity,CaBzz1-D1,727
same,SPOT peptide array binding signal intensity,CaBzz1-D2,2010
same,SPOT peptide array binding signal intensity,CaCyk3,3
same,SPOT peptide array binding signal intensity,CaFus1,254
same,SPOT peptide array binding signal intensity,CaHof1,1
same,SPOT peptide array binding signal intensity,CaHse1,34.5
same,SPOT peptide array binding signal intensity,CaLsb1,≤ 0
same,SPOT peptide array binding signal intensity,CaLsb4,942
same,SPOT peptide array binding signal intensity,CaMyo5,4.5
ISNFVPPNLPMRRFK,SPOT peptide array binding signal intensity,AgAbp1,31.5
same,SPOT peptide array binding signal intensity,AgBbc1,182
same,SPOT peptide array binding signal intensity,AgBem1-D1,124
same,SPOT peptide array binding signal intensity,AgBzz1-D1,90
same,SPOT peptide array binding signal intensity,AgBzz1-D2,70.5
same,SPOT peptide array binding signal intensity,AgCyk3,1
same,SPOT peptide array binding signal intensity,AgFus1,23
same,SPOT peptide array binding signal intensity,AgHof1,186
same,SPOT peptide array binding signal intensity,AgHse1,49
same,SPOT peptide array binding signal intensity,AgLsb1,136
same,SPOT peptide array binding signal intensity,AgLsb4,3890
same,SPOT peptide array binding signal intensity,AgMyo5,≤ 0
same,SPOT peptide array binding signal intensity,AgNbp2,64
same,SPOT peptide array binding signal intensity,AgRvs167,256
same,SPOT peptide array binding signal intensity,AgSho1,20.5
same,SPOT peptide array binding signal intensity,AgSla1-D1-D2,2.5
same,SPOT peptide array binding signal intensity,AgSla1-D3,3
same,SPOT peptide array binding signal intensity,CaAbp1-D1,40
same,SPOT peptide array binding signal intensity,CaAbp1-D2,9
same,SPOT peptide array binding signal intensity,CaBbc1,902
same,SPOT peptide array binding signal intensity,CaBem1-D1,21
same,SPOT peptide array binding signal intensity,CaBzz1-D1,370
same,SPOT peptide array binding signal intensity,CaBzz1-D2,297
same,SPOT peptide array binding signal intensity,CaCyk3,47
same,SPOT peptide array binding signal intensity,CaFus1,152
same,SPOT peptide array binding signal intensity,CaHof1,5
same,SPOT peptide array binding signal intensity,CaHse1,72
same,SPOT peptide array binding signal intensity,CaLsb1,10.2
same,SPOT peptide array binding signal intensity,CaLsb4,5880
same,SPOT peptide array binding signal intensity,CaMyo5,28.5
same,SPOT peptide array binding signal intensity,CaNbp2,103
same,SPOT peptide array binding signal intensity,CaRvs167,571
same,SPOT peptide array binding signal intensity,CaRvs167-3,6.25
same,SPOT peptide array binding signal intensity,CaSho1,49.5
same,SPOT peptide array binding signal intensity,CaSla1-D1-D2,1000
same,SPOT peptide array binding signal intensity,CaSla1-D3,250
same,SPOT peptide array binding signal intensity,ScAbp1,44
same,SPOT peptide array binding signal intensity,ScBbc1,130
same,SPOT peptide array binding signal intensity,ScBem1-D1,13
same,SPOT peptide array binding signal intensity,ScBzz1-D1,29.5
same,SPOT peptide array binding signal intensity,ScBzz1-D2,63
same,SPOT peptide array binding signal intensity,ScCyk3,5.5
same,SPOT peptide array binding signal intensity,ScFus1,17
same,SPOT peptide array binding signal intensity,ScHof1,8.75
same,SPOT peptide array binding signal intensity,ScHse1,122
same,SPOT peptide array binding signal intensity,ScLsb1,393
same,SPOT peptide array binding signal intensity,ScLsb2,372
same,SPOT peptide array binding signal intensity,ScLsb3,7910
same,SPOT peptide array binding signal intensity,ScLsb4,2470
same,SPOT peptide array binding signal intensity,ScMyo3,17.2
same,SPOT peptide array binding signal intensity,ScMyo5,1.5
same,SPOT peptide array binding signal intensity,ScNbp2,198
same,SPOT peptide array binding signal intensity,ScPex13,1760
same,SPOT peptide array binding signal intensity,ScRvs167,1610
same,SPOT peptide array binding signal intensity,ScSho1,85.5
same,SPOT peptide array binding signal intensity,ScSla1-D1-D2,367
same,SPOT peptide array binding signal intensity,ScSla1-D3,184
same,SPOT peptide array binding signal intensity,SpAbp1-D1,26
same,SPOT peptide array binding signal intensity,SpBbc1,36.5
same,SPOT peptide array binding signal intensity,SpBzz1-D1,748
same,SPOT peptide array binding signal intensity,SpBzz1-D2,3
same,SPOT peptide array binding signal intensity,SpCyk3,8
same,SPOT peptide array binding signal intensity,SpHof1,51.8
same,SPOT peptide array binding signal intensity,SpHof1-2,41
same,SPOT peptide array binding signal intensity,SpHof1-3,22
same,SPOT peptide array binding signal intensity,SpHse1,86
same,SPOT peptide array binding signal intensity,SpLsb1,236
same,SPOT peptide array binding signal intensity,SpLsb4,6240
same,SPOT peptide array binding signal intensity,SpMyo1,31.2
same,SPOT peptide array binding signal intensity,SpNbp2,13
same,SPOT peptide array binding signal intensity,SpPex13,57.5
same,SPOT peptide array binding signal intensity,SpRvs167,1440
same,SPOT peptide array binding signal intensity,SpSla1-D1-D2,69
same,SPOT peptide array binding signal intensity,SpSla1-D3,32
